Compound activity from PubChem.
Rows were chosen to be rich in hits. Some 4.2% of all compounds tested hit in one or more screens of this group.
hgDAF-12 ag: activates the H. glycines DAF-12 receptor ligand-binding domain | HEK293 GAL4-hgDAF12 UAS-luciferase reporter, agonist luminescence; normalized to butyrate control | activation, % at 6.8 µM | 1.8% of 370,000 active | AID 687014;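 active = activation above a cutoff set at the mean of all screened compounds plus 3 SD, cut at about 10% in these data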
ssDAF12 agonist: activates DAF-12 receptor from parasite S. stercoralis | 1% of 370,000 active | AID 652126 | activation, % at 6.8 µM | HEK293 ssDAF-12/GRIP1 lit1-tk-luc reporter, luminescence; % of 3 µM dafachronic acid response;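 active = activation above the mean over all tested compounds plus 3 SD, cut at about 0.9% in these data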
SMARCA2 act: activators of SMARCA2 function; 1% of 370,000 active; activation, % at 9.1 µM; MG213 cells, MMTV-luciferase reporter, dexamethasone, overnight; AID 652017; in the data active = activation above about 7.8%
DAX1 inh: DAX1 (NR0B1) inhibition, primary screen | HEK293T StAR-luciferase reporter, SF-1/DAX-1 repression relief | AID 652010 | inhibition, % at 6.8 µM | 1.1% of 370,000 active;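 active = inhibition above the mean over all tested compounds plus 3 SD, cut at about 3.6% in these data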;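 note: higher inhibition means more luminescence from relief of DAX-1 repression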
hcDAF-12 act: H. contortus DAF-12 activation, primary screen | 1.4% of 370,000 active | HEK293 hcDAF-12 lit1-tk-luc reporter, luminescence; 0% DMSO, 100% Δ7-dafachronic acid | activation, % at 6.8 µM;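 active = activation above the mean of all tested compounds plus 3 SD, cut at about 5.5% in these data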
SMARCA2 conf: SMARCA2 activation, confirmation screen; shares compounds with SMARCA2 act; activation, % at 9.1 µM; 30% of 3,500 active; MG213 cells, MMTV-luciferase with dexamethasone, luminescence, overnight; MG213 cells expressing E1A, Rb sequestered; DMSO wells 0%, reference activator 100%;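 active = activation above its plate's cutoff, the mean activation of tested wells plus 3 SD, cut at about 7.9% in these data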
GAL4-VP16 Luc: counter-screen for SMARCA2 activators: GAL4-VP16 luciferase reporter activation. shares compounds with SMARCA2 act. HEK293 GAL4-VP16 pG5luc reporter, luciferase luminescence; scaled: DMSO wells 0%, SAHA wells 100%. activation, % at 9.1 µM. 41% of 3,500 active. AID 686939;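 active = activation above the solvent-only control well mean plus 3 SD, averaged across control plates, cut at about 5.2% in these data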
Large screens that a line does not name were inactive (follow-up assays come after a bar, where shown); ! = not confirmed by another sample.

Cc1ccc(Cc2c(-c3ccccc3)nc3c(C)cc(Br)cn23)cc1	none
C/C(N)=C(/C#N)C(=O)CSc1nnc(Nc2cccc(C)c2)s1	SMARCA2 act 8.3 | SMARCA2 conf inactive | GAL4-VP16 Luc 6.2
O=C1CCCC2=C1C(c1ccco1)Nc1ccc3ccccc3c12 (stereo unspecified)	SMARCA2 act 20 | SMARCA2 conf 8.3 | GAL4-VP16 Luc inactive
CC(C)c1ccc2oc(-c3cc(N)ccc3O)nc2c1	none
COc1ccc(C(=O)Nc2cccc(-c3cnc4ccccc4n3)c2)cc1	SMARCA2 act 8.4 | SMARCA2 conf inactive | GAL4-VP16 Luc inactive
O=C(CCN1C(=O)/C(=C/c2ccccc2)SC1=S)NNC(=O)c1ccncc1	none
Cc1cc(Oc2cccnc2)ccc1NC(=O)Cc1cn(C)c2ccccc12	none
O=C(Nc1ccc2c(c1)CN(C(=O)Nc1ccc(F)cc1)CC2)c1ccccn1	none
O=[N+]([O-])c1cccc(-c2ccc(/C=N/Nc3nc(N4CCCCC4)nc(N4CCCCC4)n3)o2)c1	SMARCA2 act 8.9 | SMARCA2 conf inactive | GAL4-VP16 Luc inactive
O=C(Cn1c(=O)c2sccc2n(Cc2ccc([N+](=O)[O-])cc2)c1=O)NCCc1ccccc1	SMARCA2 act 10 | SMARCA2 conf inactive | GAL4-VP16 Luc inactive
O=C(OCc1ccccc1)N1CCC2CC1c1ccc(N3CCOCC3)cc12 (stereo unspecified)	none
CN(Cc1ccccc1)Cc1c(O)ccc2ccccc12	none
CCCCC#Cc1ccccc1COC[B-](F)(F)F	SMARCA2 act 17 | SMARCA2 conf 7.9 | GAL4-VP16 Luc 5.9
Cc1ccc([C@H]2C[C@@H](O)[C@H](n3cc(COC(=O)c4ccccc4)nn3)CN2C(=O)c2cccs2)cc1	none
Cc1ccc(C(=O)Nc2cccc(C(=O)N3CCOCC3)c2)cc1	SMARCA2 act 16 | SMARCA2 conf 8.3 | GAL4-VP16 Luc inactive
Cc1csc(NC(=O)CN2C(=O)c3ccccc3C2=O)c1C(N)=O	SMARCA2 act 9.1 | SMARCA2 conf inactive | GAL4-VP16 Luc inactive
CC(=O)NCc1ccc(C(=O)CCl)s1	SMARCA2 act 9.0 | SMARCA2 conf 10 | GAL4-VP16 Luc 8.0
COC(=O)c1ccc2nc(NC(=O)C3CC3)sc2c1	SMARCA2 act 12 | SMARCA2 conf 8.7 | GAL4-VP16 Luc 5.3
COc1cccc2c(=O)c(C(=O)NCc3cccs3)c[nH]c12	SMARCA2 act 10 | SMARCA2 conf 17 | GAL4-VP16 Luc 5.9
CN(CCOC(=O)CC1C=CCC1)C1CN(Cc2cn(Cc3ccccc3Cl)nn2)S(=O)(=O)C1 (stereo unspecified)	none
CC(CCN1CCC(C(O)(c2ccccc2)c2ccccc2)CC1)Oc1ccc(F)cc1 (stereo unspecified)	none
C/C(=N\NC(=O)c1ccccc1OCCOc1ccccc1)c1ccccc1F	none
Cc1cc(N/N=C\c2ccccc2)nc(-c2ccccc2O)n1	SMARCA2 act 13 | SMARCA2 conf inactive | GAL4-VP16 Luc inactive
O=[N+]([O-])c1ccc(-c2ccc(/C=N/Nc3nc(N4CCCCC4)nc(N4CCCCC4)n3)o2)cc1	none
COc1ccc(NC(=O)c2cc([N+](=O)[O-])ccc2NC(=O)CNCc2ccccn2)c(OC)c1	SMARCA2 act 13 | SMARCA2 conf inactive | GAL4-VP16 Luc inactive
Cc1ccc(NC(=O)CCS(=O)(=O)c2ccccc2)cc1C	none
Cc1n[nH]c(C)c1S(=O)(=O)NCCc1ccccc1F	none
Oc1ccc(/C=N/Nc2ccnc3cc(Cl)ccc23)c(O)c1	SMARCA2 act 15 | SMARCA2 conf 18 | GAL4-VP16 Luc inactive
O=C(Cc1ccc([N+](=O)[O-])cc1)NCc1ccccc1Cl	none
CCOC(=O)c1ccc(COC(=O)c2ccc3c(c2)-c2ccccc2C3=O)cc1	SMARCA2 act 8.9 | SMARCA2 conf inactive | GAL4-VP16 Luc inactive
Cn1nnnc1Sc1ncnc2scc(-c3cnc(N)nc3)c12	none (no result: SMARCA2 act, DAX1 inh)
O=C(COc1nncc2ccccc12)Nc1c(F)c(F)c(F)c(F)c1F	none
O=C(c1[nH]ncc1-c1cccc(Br)c1)C1CO1 (stereo unspecified)	SMARCA2 act 11 | SMARCA2 conf 12 | GAL4-VP16 Luc inactive
Cc1cc(N/N=C/c2cccc(Br)c2)nc2ccccc12	SMARCA2 act 12 | SMARCA2 conf inactive | GAL4-VP16 Luc 7.8
CC(C)[C@H](NC(=O)c1ccccc1Cl)C(=O)OCc1cc(=O)n2cc(Br)ccc2n1	none
O=C(NCCCNC(=O)c1ccccn1)c1ccccn1	none
CSc1ncccc1C(=O)OCC(=O)NC1CCCC1	SMARCA2 act 8.6 | SMARCA2 conf inactive | GAL4-VP16 Luc inactive
COCC1CCN(C(=O)c2cc(COc3ccc(OC)cc3Cl)on2)C1 (stereo unspecified)	none
Cc1ccc(C)c(OCC(=O)O/N=C(\N)c2ccccn2)c1	SMARCA2 act 9.2 | SMARCA2 conf inactive | GAL4-VP16 Luc 8.2
CCN(CC)C(=O)c1ccc(C(CCOC(=O)Oc2ccccc2)c2ccc(OC)cc2)cc1 (stereo unspecified)	none
COc1ccc(S(=O)(=O)Nc2cccc(SC)c2)cc1C(=O)N1CCOCC1	SMARCA2 act 9.6 | SMARCA2 conf inactive | GAL4-VP16 Luc inactive
COc1ccc(NS(=O)(=O)c2cccc(C(=O)NNC(=O)CNC(=O)c3ccccc3F)c2)cc1	SMARCA2 act 8.2 | SMARCA2 conf inactive | GAL4-VP16 Luc inactive
COc1ccc(-c2ccc(-c3noc(-c4ccccc4)n3)c(OC)n2)cc1	SMARCA2 act 12 | SMARCA2 conf inactive | GAL4-VP16 Luc inactive
C/C(=N\NC(=O)c1cc2ccccc2cc1O)c1cccs1	none
Cc1ccccc1-n1c(C)nnc1SCC(=O)NNC(=O)c1ccccc1	SMARCA2 act 8.0 | SMARCA2 conf inactive | GAL4-VP16 Luc inactive
CC(c1ccccc1)N1CCn2c(nc3cc(NC(=O)c4cccs4)ccc32)C1 (stereo unspecified)	SMARCA2 act 9.9 | SMARCA2 conf inactive | GAL4-VP16 Luc inactive
Cc1cc(C)cc(OCc2nnc(N)s2)c1	none
C=CCCC(=O)N1CCC(C(=O)NC2CCCc3ccccc32)CC1 (stereo unspecified)	none
Cc1ccc(C(=O)C2CCN(CC(=O)N(C)C3CCCCC3)CC2)cc1	none
Brc1ccc2nc(-c3ccco3)c(Cc3ccccc3)n2c1	SMARCA2 act 10 | SMARCA2 conf inactive | GAL4-VP16 Luc inactive
O=C(c1cc(-c2ccccc2O)on1)N1CCc2ccccc2C1	SMARCA2 act 8.6 | SMARCA2 conf inactive | GAL4-VP16 Luc inactive
